# PLAP activator: activators of human placental alkaline phosphatase | P05187 | purified PLAP enzyme, luminescent substrate read-out; hits give high values | activation fold at 20 µM | 96,000 tested, 1.2% active; in the data active = activation fold above about 2
# Target sequence (P05187 whole entry, looked up): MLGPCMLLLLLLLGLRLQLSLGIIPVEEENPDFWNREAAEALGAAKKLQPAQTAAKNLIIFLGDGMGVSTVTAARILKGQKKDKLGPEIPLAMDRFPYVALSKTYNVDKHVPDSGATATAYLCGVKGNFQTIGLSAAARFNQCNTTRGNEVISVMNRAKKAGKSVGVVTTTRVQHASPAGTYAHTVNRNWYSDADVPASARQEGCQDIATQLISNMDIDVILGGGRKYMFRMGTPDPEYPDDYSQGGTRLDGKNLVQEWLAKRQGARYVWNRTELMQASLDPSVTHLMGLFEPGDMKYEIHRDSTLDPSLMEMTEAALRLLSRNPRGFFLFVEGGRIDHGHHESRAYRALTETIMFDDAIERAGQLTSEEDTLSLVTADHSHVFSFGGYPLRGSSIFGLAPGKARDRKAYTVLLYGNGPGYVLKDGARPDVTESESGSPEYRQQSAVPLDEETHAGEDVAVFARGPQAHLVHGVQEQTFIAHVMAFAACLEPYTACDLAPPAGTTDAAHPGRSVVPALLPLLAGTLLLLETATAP
# Cav32 inh: inhibitors of human Cav3.2 T-type calcium channel; B-score at 10 µM; 100,000 tested, 4% active; O95180; Cav3.2-expressing cells, Fluo-4 calcium fluorescence FDSS; hits give low values;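 active = single-dose well whose peak fluorescence ratio is a statistical outlier from its plate by either plate-standardised score or position-corrected B-score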
# M1 antagonist: M1 muscarinic receptor (rat) antagonism; P08482; CHO-M1 cells, Fluo-4 calcium, ACh EC80 antagonist mode; hits give low values; B-score at 10 µM; 64,000 tested, 3.4% active;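 active = calcium fluorescence response, raw or row-and-column corrected B-score, differing from the plate sample mean either way at a set confidence level, mostly lower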
# M1 agonist: activates the M1 muscarinic receptor; CHO-M1 cells, Fluo-4 calcium fluorescence, agonist mode; hits give high values; B-score at 10 µM; 64,000 tested, 3% active; AID 626;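 active = fluorescence rise, raw or as B-score row- and column-corrected plate score, outside the 99.7% band of its plate's samples, either direction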
# An asterisk follows results filed as active; nt = no result given. Shown are actives, neighbours in structure and some others; about 7.6% of the full set was active somewhere.
SMILES,PLAP activator,Cav32 inh,M1 antagonist,M1 agonist
CCCOc1ccc(/C=c2\sc3nc(-c4ccco4)nn3c2=O)cc1OCC,1.7,nt,0.15,25*
Cc1nc(-c2ccccc2)sc1-c1nc(-c2cccs2)ncc1S(=O)(=O)c1ccccc1,1,-4.8*,nt,nt
COc1cc(CNCCc2c[nH]c3ccccc23)ccc1OCc1ccc(F)cc1,nt,-0.71,nt,nt
CC(C)CN1CCC(=O)N(CCSc2ccc(Br)cc2)CC1,nt,-0.039,nt,nt
CCCCCCc1nnc(N)s1,0.9,0.036,nt,nt
CSc1nsc(SCC(=O)N2CCCc3ccccc32)n1,0.6,-3.6,-0.44,0.3
COc1ccccc1N(CC(=O)Nc1cc(C)on1)S(=O)(=O)c1ccc(Cl)cc1,0.8,-2.4*,nt,nt
O=C(COc1ccc(S(=O)(=O)N2CCOCC2)cc1)Nc1ccc(Cl)c(C(F)(F)F)c1,0.9,-5.5*,-0.87,-0.55
CCOc1cccc(N(C(=O)Cc2cccs2)C(C(=O)NC2CCCCC2)c2cccn2C)c1 (centres undefined),nt,-4.1*,nt,nt
Cc1cc(=O)cc(C)n1-c1ccc2c(c1)nc(C)n2-c1ccccc1,1.2,-0.016,2.2*,0.49
CCOC(=O)C1=C(c2ccccc2)N(C)C(=O)NC1c1ccc(OC(F)F)c(OC)c1 (centres undefined),1.2,-8.6*,0.19,-1.1
Cc1ccccc1CSc1nc2c(c(=O)[nH]1)CCCC2,0.9,nt,nt,nt
CCc1ccccc1NC(=O)c1cc(C2CC2)on1,1.1,0.0045,-0.25,-0.0049
CCOC(=O)CSC(C)C(=O)Nc1nnc(C(C)C)s1 (centres undefined),nt,0.3,-0.16,0.048
CCc1nc(SCC(=O)Nc2cccc(C(F)(F)F)c2)c2c(=O)n(C)c(=O)n(C)c2n1,1,-0.018,-0.091,-1.2
Nc1c(S(=O)(=O)c2cccc(Cl)c2)c2nc3ccccc3nc2n1/N=C/c1ccc(O)c(O)c1,1,-0.7,0.72,0.21
COc1cc(NS(=O)(=O)c2ccc(Br)s2)cc(OC)c1,1.2,-5.8*,-0.16,0.066
COc1cc(C(=O)NNC(=O)NC2CCCCC2)cc(OC)c1OC,0.9,0.15,nt,nt
CC(C)C1C(C#N)=C(N)Oc2n[nH]c(-c3ccccc3)c21 (centres undefined),nt,0.11,1.3*,-0.15
O=C(NCCc1ccccc1F)C1CCCN1S(=O)(=O)c1ccc2ccccc2c1 (centres undefined),nt,-1.9,nt,nt
Cc1ccccc1N(CC(=O)N/N=C/c1ccc(N(C)C)cc1)C(=O)c1ccccc1,1.8,-4.5*,nt,nt
Cc1ccc(-c2csc3ncnc(Sc4nnc(CN5CCCCCC5=O)o4)c23)cc1,1.3,-6.7*,0.3,0.17
O=C(Cc1ccc(S(=O)(=O)N2CCCC2)s1)Nc1nc2c(s1)CCCC2,1.3,-3.8*,-0.15,-0.2
O=C(CCc1ccccc1)NC(=S)Nc1cc(C(F)(F)F)ccc1N1CCOCC1,1,-5.7*,nt,nt
CCCc1cc(=O)[nH]c(SCC(=O)c2cc(C)n(C)c2C)n1,1,0.76,nt,nt
SMILES,PLAP activator,Cav32 inh,M1 antagonist,M1 agonist
CC1=CCC(C(=O)N/N=C/c2cccs2)C(c2ccc(F)cc2)C1 (centres undefined),1,-5.3*,nt,nt
Cc1nn(C(=O)c2ccc3c(c2)OCO3)c(N)c1-c1ccccc1,1.1,-0.98,-0.061,-1.7
CCOC(=O)N1CCC(NC(=O)c2cc(C(=O)NCc3cccc(Cl)c3)ccc2CO)CC1,1.1,-0.86,0.91,0.68
COc1ccc(-n2nc(C(=O)O)nc2-c2ccccc2)cc1,1.3,nt,nt,nt
C=CCNC(=S)NNC(=O)CCC(O)CCCCC (centres undefined),2.4*,0.47,nt,nt
Cc1ccccc1S(=O)(=O)NNC(=O)C(=O)NNc1ccccn1,2.4*,nt,nt,nt
COc1ccc(-c2nc(CN3CCC(C(=O)N4CCc5ccccc54)CC3)c(C)o2)cc1OC,1.8,-4.1,-1.2,-0.47
S=C(NCCc1ccccc1)Nc1ccc(Cl)cc1Cl,1,-5.1*,nt,nt
CC1CCN(c2ccccc2NC(=S)NC(=O)c2cccs2)CC1,1,-6.3*,nt,nt
Cc1cccc(Nc2nc(-c3ccccn3)cs2)n1,0.8,-3.6*,0.14,0.37
O=C(CSc1nnnn1-c1ccc2c(c1)OCCO2)N1CCc2ccccc21,0.9,-0.55,0.58,-0.94
CC1(C)CC(=O)C(C=NCC2CCN(C(=O)Nc3ccc(Cl)c(Cl)c3)CC2)=C(O)C1,0.9,-3.3*,nt,nt
Nc1nc(Sc2ccc(C(F)(F)F)cc2[N+](=O)[O-])n[nH]1,2*,0.68,nt,nt
COCCNC(=O)c1ccc(C)c(S(=O)(=O)Nc2ccc(C)cc2)c1,1.1,2.3,nt,nt
COc1ccc2nc(NC(=O)CNS(=O)(=O)c3cccs3)sc2c1,2.5*,-0.86,nt,nt
O=C(CN1CCN(c2ccc(Cl)cc2)CC1)Nc1ccc(F)cc1,1.3,-4.5*,-0.52,0.2
CCCn1c(SCC(=O)Nc2ccccc2N2CCCCC2)nc2c1c(=O)n(C)c(=O)n2C,1.7,-4.4*,-0.76,0.98
O=C1CSC2(C(=O)N3CCCc4cccc2c43)N1c1cccc(C(F)(F)F)c1 (centres undefined),1.1,-1,nt,nt
N#Cc1ccccc1Sc1ccccc1C(=O)Nc1ccccc1,1,nt,nt,nt
COc1ccc(N2C(=O)N(Cc3cccc(F)c3)c3ccccc3S2(=O)=O)cc1,nt,-3.5,nt,nt
OC12CCCCC1C(c1ccc3c(c1)OCO3)N(Cc1cccc(F)c1)CC2 (centres undefined),1.4,-2.4,0.97,0.17
CC(C)(C)c1ccccc1OCCCCCNCCO,1.4,-0.078,0.26,-0.6
CCn1c(=O)c(C(=O)CN2CCCc3ccccc32)c(N)n(Cc2ccccc2)c1=O,1.5,-6.1*,-0.66,-0.00088
COc1cc(-c2nc(-c3ccc4c(c3)-c3ccccc3S4(=O)=O)c(-c3ccccc3)[nH]2)cc(OC)c1O,1.5,-1.4,nt,nt
COc1ccccc1CNCC(O)(c1ccc(Cl)cc1)c1ccc(Cl)cc1,0.8,-4.5*,nt,nt
SMILES,PLAP activator,Cav32 inh,M1 antagonist,M1 agonist
CCCC1=Nc2cc(C(=O)NCCCOCC)ccc2Sc2ccccc21,1.3,-6*,nt,nt
O=c1cc(N2CCN(c3ccccc3)CC2)[nH]c(=O)n1Cc1ccc(F)cc1,1,-6.1*,-0.22,-0.73
CCOC(=O)CSc1nc2c(sc(=S)n2-c2ccccc2OC)c(=O)n1Cc1ccco1,1.4,-5.6*,nt,nt
c1ccc(CN2CCN(c3nc(NCc4ccco4)c4ccccc4n3)CC2)cc1,2*,-2.4,nt,nt
CC(C)CC(=O)NC(NC(=S)Nc1cccc2cccnc12)C(Cl)(Cl)Cl (centres undefined),0.9,-0.035,nt,nt
CCc1cc(C)cc(OCCNC(=O)c2ncn[nH]2)c1,2*,0.37,-0.15,0.021
COc1ccccc1/C=C/C(=O)c1cc(Br)ccc1OC(=O)c1ccco1,nt,-4.5*,nt,nt
Cc1oc2c(CN3CCCC3)c(O)ccc2c(=O)c1-c1ccc(Cl)cc1,1.2,nt,0.51,-0.86
Cc1csc(NC(=O)CNS(=O)(=O)c2cccs2)n1,2*,-0.29,-0.57,-0.16
COc1ccc(CNC(=O)c2csc(Cc3ccc(OC)cc3)n2)cc1,1.1,-7.9*,nt,nt
O=C(NCc1ccco1)C(c1cccs1)N(Cc1ccccc1)C(=O)Cn1nnc2ccccc21 (centres undefined),0.9,-3.2,-0.84,-0.5
O=C(CN(C1CCCCC1)C1CCCCC1)N1CCc2ccccc2C1,1.6,-5.8*,nt,nt
COc1cccc(CNc2ccc(Br)cn2)c1O,0.9,-6.5*,-0.36,1.1
